# Screening results from PubChem.
# Only some compounds are listed: those with a hit (about 2.4% of all), similar ones and a draw of the others.
# D2 ag-1: D2 dopamine receptor (human) agonism; HEK293 T-REx D2 cells, calcium flux agonist mode; activation, % at 2 µM; 0.53% of 340,000 active; AID 485358;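 active means activation over 3 SD above normal in the single-dose calcium agonist read, cut at about 30% in these data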; further: 0% is about no effect
# Target sequence (P14416 whole entry, looked up): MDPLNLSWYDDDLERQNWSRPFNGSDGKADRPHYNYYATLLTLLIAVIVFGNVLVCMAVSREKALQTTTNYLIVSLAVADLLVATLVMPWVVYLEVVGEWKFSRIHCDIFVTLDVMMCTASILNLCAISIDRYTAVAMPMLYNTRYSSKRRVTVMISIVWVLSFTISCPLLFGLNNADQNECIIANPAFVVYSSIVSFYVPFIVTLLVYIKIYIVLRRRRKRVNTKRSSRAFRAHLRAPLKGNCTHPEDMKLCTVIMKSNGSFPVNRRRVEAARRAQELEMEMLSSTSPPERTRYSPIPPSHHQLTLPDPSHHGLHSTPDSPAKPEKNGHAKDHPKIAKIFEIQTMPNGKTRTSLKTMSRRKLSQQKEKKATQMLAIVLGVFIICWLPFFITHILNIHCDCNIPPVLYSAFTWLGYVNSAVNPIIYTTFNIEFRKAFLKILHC
#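 Calcium-flux readout, 1 cycle/sec over 180 s following compound pin transfer, in inducible HEK293 Trex D2 cells (force-coupled); dopamine controls included. Positive calcium responses during this window marked compounds as potential agonists.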
# D2 antagonist: antagonists of human D2 dopamine receptor | HEK293 TREx D2 cells, calcium flux, dopamine EC80 | P14416 | AID 485344 | 2% of 340,000 active | inhibition, % at 10 µM; in the data active means inhibition above about 30%; inactive means below that, where a call was filed; further: 0% is about no effect
#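 Tetracycline-induced HEK293 T-REx cells expressing D2 force-coupled to calcium signalling were dye-loaded, exposed to compound for 180 s, then challenged with an EC80 of dopamine; calcium flux was followed kinetically for a further 180 s.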
# D2 PAM-1: D2 dopamine receptor (human) potentiation; P14416; HEK293 T-REx D2, calcium flux, EC20 dopamine potentiation; potentiation, % at 10 µM; 0.34% of 340,000 active;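 active means potentiation over 3 SD above the plate norm, cut at about 30% in these data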; further: 0% is about no effect
#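 Tetracycline-induced Hek293 Trex D2 cells, force-coupled to calcium, loaded with no-wash calcium dye. Compound added with 180 s kinetic read for agonism, then EC20 dopamine and a further 180 s read for potentiation.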
# D2 PAM-2: human D2 receptor positive allosteric modulation; 0.23% of 360,000 active; potentiation, % (concentration not given with the values); DiscoveRx D2 beta-arrestin cells, luminescence, 90 min; 100% = 57 uM dopamine signal; P14416; in the data active means potentiation above about 50%
#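 D2 cells co-treated with compound plus 50 nM dopamine (EC20) for 90 min at 37 deg C to detect potentiation. Beta-arrestin recruitment was read as enzyme-fragment luminescence after 1 h at ambient temperature. Full response was set by 57 uM dopamine.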
# D2 ag-2: human D2 receptor agonism in beta-arrestin assay; 0.084% of 360,000 active; AID 624465; DiscoveRx PathHunter D2 beta-arrestin, luminescence, 90 min; 100% = 57 uM dopamine signal; P14416; activation, % (concentration not given with the values); in the data active means activation above about 40%
#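 Agonist mode: compounds alone added to overnight-plated D2 PathHunter cells for 90 min at 37 C, with 57 uM final dopamine (EC100) defining full response. Beta-arrestin recruitment detected by chemiluminescent reagent, read after 1 h at ambient temperature.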
# * marks the source's active call; other numbers are inactive results; . = no result shown; ! = not active in a repeat.
SMILES,D2 ag-1,D2 antagonist,D2 PAM-1,D2 PAM-2,D2 ag-2
Cc1ccc(C)c(N2CCN(CC3CCCCC3)CC2)c1,-1,62*,-21,-20,3
COc1ccccc1N1CCN(CC(O)COc2ccc(C)c(C)c2)CC1 (configuration not stated),.,.,.,-20,-2
Cc1cccc(NC(=O)CSc2cn(CC(=O)N3CCOCC3)c3ccccc23)c1C,0,.,3,.,.
N#CCSc1nc2ccccc2c2nc3ccccc3n12,3,33*,5,-6,0
CC1CCN(CCOc2cc(Cl)ccc2Cl)CC1,4,72*,-30,-19,1
Cc1ccc(CNC(=O)CCn2cc(-c3ccc(F)cc3)nc2-c2ccncc2)cc1,-1,-7,-13,-16,-3
O=C(NCc1nnc(SCC(=O)N2CCCC2)o1)c1c(F)cccc1Cl,-1,-18,0,7,-2
CCN(CC)S(=O)(=O)c1nnc(NC(=O)COc2cccc(C)c2)s1,0,.,6,.,.
O=C(Nc1ccc(F)cc1)c1cccn1-c1nnc(N2CCCCC2)s1,.,.,-25,.,.
COc1cc(NC(=O)N2c3ccccc3Sc3ccccc32)c(C(=O)O)cc1OC,0,8,-1,3,50*
COCCCC/C(=N\OCCN)c1ccc(C(F)(F)F)cc1,1,54*!,2,-13,0
CCOC(=O)C(=NCCCN(C)C)NNc1cc(C(F)(F)F)ccc1Cl,-1,35*,-14,-6,0
COc1cc(/C=N\NC(=O)c2ccc(C)nc2)ccc1OC(=O)c1ccc2c(c1)OCO2,-1,-19,.,-5,-6
COc1ccccc1N=c1oc2cc(O)ccc2cc1C(=O)NCC1CCCO1 (configuration not stated),1,36*,2,-14,-6
Cc1ccc(-c2cnc(-c3ccncc3)o2)cc1,0,32*,6,-5,2
CC(=O)Nc1cccc(Oc2ncnc3scc(-c4ccc(C)cc4)c23)c1,1,34*,-6,7,5
COc1cccc(CNC(=O)c2ccc(-c3nc(CS(=O)c4ccccc4)c(C)o3)cc2)c1 (configuration not stated),0,.,-7,.,.
CC(=O)N1CCc2cc(S(=O)(=O)NC(Cc3ccccc3)C(=O)Nc3cccc(C)c3)ccc21 (configuration not stated),-1,.,-1,.,.
Cc1ccc(S(=O)(=O)N(C)C)cc1NC(=O)Nc1ccccc1F,-1,64*,-27,-14,-3
OC(COc1ccc(F)cc1Cl)CN1CCC(Cc2ccccc2)CC1 (configuration not stated),0,-3,2,-22,-2
S=c1[nH]nc(COc2ccccc2)n1/N=C/c1ccccc1Br,-1,38*,-2,-11,-1
COc1cc(NCCCC(C)N)c2ncccc2c1 (configuration not stated),-3,2,9,4,6
Cc1[nH]c2ccccc2c1/C=N/NC(=O)c1cccc(F)c1,-1,-12,-7,-6,-9
CCOC(=O)Cn1c(CN2CCN(c3cccc(Cl)c3)CC2)nc2c1c(=O)[nH]c(=O)n2C,0,30*,-25,-7,-4
CC(C)(C)c1ccccc1OCCOCCN1CCCCCC1,0,31*,-27,-10,3
SMILES,D2 ag-1,D2 antagonist,D2 PAM-1,D2 PAM-2,D2 ag-2
CCN(CC)CCN(C(=O)c1ccc2c(c1)CCCC2)c1nc2c(C)cccc2s1,1,60*,-14,-16,7
COc1ccc(NC(=O)C2CC(=O)N(c3cccc(C)c3C)C2)cc1 (configuration not stated),0,31*,-13,-9,-3
COc1ccc(C(=O)Nc2cccc3c2CCCC3)cc1,0,-7,-6,-1,1
CC1=C(C)CC(C(=O)N2CCN(Cc3ccccc3)CC2)C(C(=O)O)C1 (configuration not stated),4,0,30*,-23,-4
CC(=O)Nc1ccc(C(=O)Nc2ccc(S(=O)(=O)N3CCOCC3)cc2)cc1,1,-6,3,1,4
Nc1nonc1-n1nnc(C(=O)N/N=C/c2cccc(Cl)c2)c1-c1ccc2c(c1)OCO2,1,-36,1,-8,-8
O=C1C(Nc2ccccc2)=C/C(=N/S(=O)(=O)c2cccs2)c2ccccc21,-2,0,7,-2,-5
c1ccc(OCCN2CCN(C(c3ccccc3)c3ccccc3)CC2)cc1,1,46*,-16,-2,-1
O=C(O)CC(NS(=O)(=O)c1ccc(Br)s1)c1ccccc1 (configuration not stated),1,.,-7,.,.
COc1cc(CN2CCCCCC2)cc(OC)c1O,0,9,2,-4,5
S=C(NCCc1ccccc1)Nc1ccccc1N1CCOCC1,1,45*,1,-7,-5
CCOC(=O)c1ccc(NC(=O)CC2C(=O)N(c3ccccc3)C(=O)N2C2CCCCC2)cc1 (configuration not stated),1,.,20,.,.
O=C(CCN1CCN(C/C=C/c2ccccc2)CC1)Nc1ccccc1F,3,-15,-2,-15,3
O=C(CC1C(=O)NCCN1C(=O)Nc1ccccc1)Nc1ccc(F)cc1 (configuration not stated),1,-1,-2,-4,-4
Cc1ccc(C(=O)Nc2ccccc2)cc1S(=O)(=O)N1CCN(C)CC1,1,35*,-3,-2,2
COc1ccc(NC(=O)Cc2ccccc2)cc1,1,-10,10,-4,-4
Cc1ccc(NC(=O)CCNCc2ccco2)cc1S(=O)(=O)N(C)C,-6,34*,-10,-21,2
CN1CCCN(Cc2ccc(Cl)cc2Cl)CC1,0,35*,-20,-30,-2
O=C(O)c1ccccc1SCC(=O)N1CCCCC1,0,0,3,3,-1
CCCOc1ccc(C(=O)NNC(=S)NC(=O)CC)cc1,0,72*,-11,-18,-6
CC1CN(CCOc2ccccc2-c2ccccc2)CC(C)O1 (configuration not stated),0,71*,-17,-25,-6
O=C(Nc1ccc(OC(F)(F)F)cc1)C1CCN(S(=O)(=O)c2ccc3[nH]c(=O)ccc3c2)CC1,.,.,10,.,.
CCOCc1c(C(=O)N2CCN(CC(=O)Nc3ccc(F)cc3)CC2)oc2ccccc12,0,72*,-12,4,-4
COc1cc(OC)cc(C(=O)Nc2ccc(-n3cnnn3)c(C)c2)c1,-2,38*,3,4,-3
O=c1c2ccccc2nc(-c2ccco2)n1Cc1ccccc1,-1,24,22,-9,-3
CCOc1ccc(CCNC(=O)c2ccc3c(c2)c(C)c(C)n3Cc2ccccc2)cc1OCC,0,.,0,.,.
CCN(c1ncnc2c1cnn2-c1cc(Cl)ccc1C)C1CCCCC1,-1,.,2,.,.
CC(=O)Nc1ccc(N/C(N)=N/c2nc(C)cc(C)n2)cc1,2,15,-4,-9,-7
